Inconclusive results are not listed. Unmarked numbers belong to inactive results. Calls come from the whole dose curve; as a rule, active = well fitted cell-killing curve with a large enough effect in the repeat runs; inconclusive = weak or mixed curves, or effect the other way; inactive = no such curve, though single readings can be large or run the other way.
test: qHTS assay to identify small molecule agonists of the estrogen receptor alpha (ER-alpha) signaling pathway in the presence of an antagonist - cell viability counter screen (AID 1259386); conditions: VM7Luc4E2 viability, CellTiter-Fluor fluorescence, 22 h; series mostly up to 92.4 µM; activity change, negative = cytotoxicity: at the top concentration; note: nearly all actives have a fitted effect of over 30% in size
Summary of the method: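 Cells are starved of estrogens for 5 days in charcoal-stripped serum, seeded for 24hr and co-treated with ICI-182,780 (10.0nM final) and test compounds. After 22hr at 37C, viability is read as CellTiter-Fluor fluorescence.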
% is set by controls: 0 for no effect and ±100 for the full control effect.

SMILES | activity change, negative = cytotoxicity
CC1(O)CSC(C)(O)CS1 (centres undefined) | 3.28%
CCOC(=O)C1CC(=O)C(=C(O)C2CC2)C(=O)C1 (centres undefined) | 4.63%
Cc1ccc([N+](=O)[O-])cc1Cl | 5.31%
O=C(CCCl)NCc1ccccc1 | 0.807% [at 42.5 µM]
Cc1ccc(C)c(N)c1 | 0.159%
CCc1cc2cc(OC)c(OC)cc2c(Cc2ccccc2)n1 | -2% [at 42.5 µM]
NS(=O)(=O)c1cc(-c2nn[nH]n2)c(NCc2cccs2)cc1Cl | 0.598% [at 42.5 µM]
Cc1ccc([N+](=O)[O-])c(N)c1 | -15.8%
CC1=C2[C@H](/C=C(\C)C(=O)O)CC[C@@H](C)[C@H]2CC1 | 0.642%
COC(=O)N[C@H](C(=O)N[C@@H](Cc1ccccc1)[C@@H](O)CN(Cc1ccc(-c2ccccn2)cc1)NC(=O)[C@@H](NC(=O)OC)C(C)(C)C)C(C)(C)C | -11.7% [at 42.5 µM]
O=c1oc2c(O)c(O)cc3c(=O)oc4c(O)c(O)cc1c4c23 | -2.74% [at 19 µM]
CCCCCOc1ccc(C2SC(=O)NC2=O)cc1OCC (centres undefined) | -1.3% [at 42.5 µM]
C=CCCC=C | -1.28%
C=CCCCCCCCCO | 0.502%
O=c1[nH]c(=O)n([C@H]2C[C@H](O)[C@@H](CO)O2)cc1C(F)(F)F | 5.95% [at 42.5 µM]
FC(F)(F)C(Cl)(Cl)Cl | 1.76%
CC1=CC(=O)CC(C)(C)C1=O | -5.42%

SMILES | activity change, negative = cytotoxicity
O=S(=O)(O)C(F)(F)F | -3.97%
Cc1c(-c2ccccc2)oc2c(C(=O)OCCN3CCCCC3)cccc2c1=O | -0.0594% [at 42.5 µM]
CCN(CC)CC1CCCCN1CC(=O)N1c2ccccc2C(=O)Nc2cccnc21 (centres undefined) | -2.91% [at 42.5 µM]
Cc1cc(S(=O)(=O)O)c(N)cc1Cl | 0.152%
CC(C)O | -0.575%
CCC1(C)NC(=O)NC1=O (centres undefined) | -0.814%
Cc1cn([C@@H]2O[C@H](CO)[C@@H](O)[C@@H]2F)c(=O)[nH]c1=O | 4.53% [at 42.5 µM]
CCCCC(CC)COC(=O)COc1cc(Cl)c(Cl)cc1Cl (centres undefined) | 2.13%
O=C(O)c1ccccc1Nc1cc(Cl)ccc1C(=O)O | -2.8% [at 19 µM]
COC(=O)/C=C(/C)N | 1.44% [at 42.5 µM]
CCCCCCn1c(=O)c2c(ncn2C)n(C)c1=O | 3.6% [at 42.5 µM]
Cc1ncc(CO)c(CN)c1O | -3.49% [at 42.5 µM]
O=CCCc1ccccc1 | 4.56%
CCCCCCCCCC#N | 1.78%
COc1ccccc1N1CCN(CCCNc2cc(=O)n(C)c(=O)n2C)CC1 | -10.4% [at 42.5 µM]
CC(Oc1c(Cl)cccc1Cl)C1=NCCN1 (centres undefined) | -0.252% [at 42.5 µM]
CCCCCCCCOC(=O)CCCCCCCCC(=O)OCCCCCCCC | 5.2%
